PubChem BioAssay (NCI)
This is part of a sample that, as a whole, favours compounds with a hit. Of some 83,000 tested, about 20% had one in any assay.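 Single-concentration screen, 48 h exposure, 96-well plates. Endpoint: percent growth. Below 10 = active.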 Unmarked numbers belong to inactive results. Activity calls are given as the source filed them. Where a SMILES comes first, the peptide text is derived from it. Bridges are numbered along the chain shown (N, C = ends). [ ]: non-standard residue; d: D form. The star is where a group is joined. ξ: configuration not given here. ξNMePhe(4-NMe2) = CNC(Cc1ccc(N(C)C)cc1)C(=O)O; Picolinoyl(3-OH) = O=C(c1ncccc1O)*; ξPip(4-oxo) = O=C1CCNC(C(=O)O)C1; Phg = N[CH](C(=O)O)c1ccccc1; Abu = CC[CH](N)C(=O)O

Test system: NCI-H23 lung
Assay: NCI-60 one-dose screen, 48 h (100 = growth as untreated, 0 = no growth, -100 = all killed)
Conditions: 10 µM

Row | Compound | growth
1 | Nc1nc2c(c(-c3nc(N)nc4c3CCc3ccccc3-4)n1)CCc1ccccc1-2 | 97.4%
2 | CCOC(=O)CCCS(C)(=O)=O | 98.6%
3 | COc1ccccc1NC(=O)C1=C(C)NC(C)=C(C(=O)Nc2ccccc2OC)C1c1cccc([N+](=O)[O-])c1 | 76.6%
4 | O=C(c1ccccc1)C1CCC1 | 102%
5 | CCOC(=O)C(=O)C=P(c1ccccc1)(c1ccccc1)c1ccccc1 | 99.4%
6 | O=[N+]([O-])c1cccc(C(F)(F)F)c1 | 101%
7 | CCCC(=O)Nc1ccc2c(c1)CN1C(=O)c3ccccc3C1=N2 | 106%
8 | CC(C)=NNc1ccc([N+](=O)[O-])cc1[N+](=O)[O-] | 95.5%
9 | CC(=O)OCC1=CC2OC(=O)C3=COC(OC4OC(CO)C(O)C(O)C4O)C1C32 (stereo not drawn) | 72.4%
10 | COc1nc(N)nc2c1ncn2C1OC(CO)CC1O (stereo not drawn) | 103%
11 | Nc1ccc(C(=O)c2ccc(N)c(Br)c2)cc1Br | 44.4%
12 | CO[C@H]1C[C@@H]2CC[C@@H](C)[C@@](O)(O2)C(=O)C(=O)N2CCCC[C@H]2C(=O)O[C@H]([C@H](C)C[C@@H]2CC[C@@H](O)[C@H](OC)C2)CC(=O)[C@H](C)C=C(C)[C@@H](O)[C@@H](OC)C(=O)[C@H](C)C[C@H](C)/C=C/C=C/C=C1C | 45.4%
13 | CC(=O)OCCC(C)CCC=C(C)C (stereo not drawn) | 105%
14 | CCOC(=O)c1cc(/C=C/c2cccc(Cl)c2)on1 | 81.1%
15 | COC(=O)C(C)Oc1ccc(OC#N)cc1 (stereo not drawn) | 95%
16 | Cc1cc(N)ccc1-c1ccc(N)cc1C | 92.8%
17 | CCC1NC(=O)C(NC(=O)c2ncccc2O)C(C)OC(=O)C(c2ccccc2)NC(=O)C2CC(=O)CCN2C(=O)C(Cc2ccc(N(C)C)cc2)N(C)C(=O)C2CCCN2C1=O (stereo not drawn) (tested in a mixture with another compound) ({Picolinoyl(3-OH)}-T[Abu]P[ξNMePhe(4-NMe2)][ξPip(4-oxo)][Phg]; ester 1-C; configuration not given here) | 19.7%
18 | COc1ccc2c(NCCCCCCCCNc3c4ccccc4nc4cc(OC)ccc34)c3ccccc3nc2c1 | -92.2% (active)
19 | CC1(O)OC(COc2ccc(Cl)cc2)COC1O (stereo not drawn) | 102%

Row | Compound | growth
20 | CCN(CC)C(=O)/C=C(/C)c1ccccc1 | 96.5%
21 | N=c1c(C(=O)OCc2ccccc2)ncc(CCl)n1O | 100%
22 | COC(=O)c1[nH]c(=O)c(C#N)c(C(=O)OC)c1C(=O)c1ccccc1 | 95.4%
23 | CCCNC(=O)c1ccc(S(N)(=O)=O)cc1 | 118%
24 | O=C(c1ccc(O)cc1)c1ccc(O)cc1 | 106%
25 | NC(=O)N/N=C\c1ccco1 | 108%
26 | O=S(=O)(O)CC(O)CN1CCN(CCO)CC1 (stereo not drawn) | 94.2%
27 | Cc1ccc(C)n1-c1ccsc1C(=O)NNC(=O)C(Cl)Cl | 98.4%
28 | O=c1cc(-c2ccccc2)oc2c1ccc1ccccc12 | 85.2%
29 | Oc1ccc(N=Nc2ccc(Br)cc2)c(O)c1 | 19.6%
30 | O=c1c2ccccc2c(Br)c(Br)c2ccccc12 | 78.1%
31 | C/C(=C\c1cc(Cl)ccc1OCC(=O)O)[N+](=O)[O-] | 96.2%
32 | COC(=O)/C=C\C(=O)OC | 106%
33 | O=C(O)c1cc([N+](=O)[O-])ccc1Cl | 104%
34 | N#Cc1c(N)sc(=S)c2c1CCCC2 | 101%
35 | CCOC(=O)c1[nH]c(C)c(C(=O)O)c1C | 109%
36 | C#C[C@H]1CCCCCC1O (stereo partly drawn) | 95.7%
37 | Nc1nc(N)c2cc(S(=O)(=O)c3cccc(C(F)(F)F)c3)ccc2n1 | 53.5%
38 | CCN(CC)CCCC(C)Nc1ccnc(/C=C/c2ccc(Cl)cc2)c1 (stereo not drawn) | 67.4%
